# From PubChem BioAssay
# “And” between values parts separate entries of the source, which are not always exact repeats. Identical values can stand only once. For some of these results: Measured potencies and affinities stand elsewhere. The source holds several records for some structures; these can differ, active in one and inactive in another. The source made the active and inactive calls. Cut-off read from the data, not from the text of the source, unless noted: active = parasite load remaining mostly below about 12% (no sharp cut-off); inactive = mostly above about 10%.
# Legend:
# [1] = suppressors of polyQ aggregation in yeast, 75Q-TubU reporter (AID 1593); settings: Yeast 75Q polyglutamine aggregation reporter
# [2] = rescue of polyQ-huntingtin neuronal dysfunction in worms, whole organism, C. elegans mechanosensory neurons, N-terminal huntingtin (AID 1599); settings: touch response, stronger effect = higher value
# [3] = inhibitors of mitochondrial cytochrome c release, biochemical, purified mitochondria (AID 1603); settings: stronger effect = lower value;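 note: mouse liver mitochondria challenged with calcium chloride; signal normalized to the plate average as 100%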
# [4] = inhibitors of polyQ protein aggregation (AID 1604); settings: polyglutamine-induced protein aggregation inhibition assay; stronger effect = higher value; tested at 2.5 µM
# [5] = enhancers of glutamate uptake in motor neurons, MN-1 cell line (AID 1612); settings: MN-1 motor neuron cells, stronger effect = higher value;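 note: tested at 1 µM final; 0% = mean of DMSO vehicle wells on each plate; positive means more glutamate uptake than control and negative means less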
# [6] = suppressors of polyglutamine aggregation in yeast, 75Q-TubH (AID 1616); settings: S. cerevisiae 75Q-TubH polyglutamine aggregation suppression; stronger effect = higher value
# [7] = liver-stage malaria parasite growth inhibition, primary screen, cell-based, HepG2, luciferase luminescence, HepG2 viability (AID 624349);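 note: 100% = mean of DMSO negative control wells on the same plate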; settings: P. berghei liver stage in HepG2, luciferase luminescence, concentration not given here; parasite load remaining: stronger effect = lower value; viability: measured here: HepG2 viability without parasites
# [8] = molecular target: 6-phosphogluconate dehydrogenase, decarboxylating (Homo sapiens) (UniProt P52209); test: 6PGD enzyme inhibitors, primary screen, biochemical, human, recombinant enzyme, NADPH absorbance (AID 1159550;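 active = at least 20% inhibition of 6-phosphogluconate dehydrogenase activity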); settings: recombinant 6PGD, NADPH absorbance 341 nm; at 10 µM; stronger effect = higher value
# [9] = differential killing of epithelial or mesenchymal cells, primary screen, imaging, PC-3E GFP, TEM4-18 mCherry, co-culture (AID 1345086;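 active = compounds killing one labelled cell type while sparing the other, by normalised counts and ratio limits, not self-fluorescent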;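 for all read-outs here: cells exposed to compound for 72 h before imaging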;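 for red/green cell ratio (normalised): normalised mesenchymal count divided by normalised epithelial count so high means epithelial killing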); settings: imaging cell counts, at 1 µM; for red/green cell ratio (normalised): actives lie on both sides, counts scaled to control wells, 1 = unselective
# [10] = sensitizers of A549 cells to miR-34 induction, primary screen, imaging, A549 dox-inducible miR-34, nuclei and caspase counts (AID 1347080;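 active = compounds whose cell count with miR-34 switched on is under 0.7 times the count with it off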); settings: A549 miR-34 inducible, Hoechst nuclei count, 48 h
# [11] = molecular target: NAD(+) hydrolase SARM1 (Homo sapiens) (UniProt Q6SZW1); test: SARM1 TIR NADase inhibitors, cell lysate, NAD-Glo luminescence (AID 1508614;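 active = compound whose remaining NAD level is above about 45 nM, limit read from the data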;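 note: higher remaining NAD means stronger inhibition of SARM1 NADase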); settings: SAM-TIR HEK293T lysate NADase, at 1 µM, stronger effect = higher value
# [12] = molecular target: Mitogen-activated protein kinase 7 (Homo sapiens) (UniProt Q13164); test: ERK5 transactivation activators in reporter cells, primary screen, cell-based, HTS (AID 1508626;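 active = luciferase signal above three times the same-plate solvent-only control wells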;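 note: luciferase driven by Gal4-ERK5 fusion binding five Gal4 sites before minimal TATA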); settings: HeLa Gal4-ERK5 transactivation, 18 h, at 5 µM, stronger effect = higher value
# [13] = polyglutamine-triggered caspase-3 activation inhibitors, cell-based (AID 1583); settings: polyglutamine-induced caspase-3 activation, cell assay; stronger effect = higher value;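 tested at 10 µM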
# [14] = reducers of polyQ inclusions in PC12 cells, cell-based, NGF-treated PC12, GFPQ80 (AID 1614); settings: PC12 NGF-treated GFP-polyQ80 inclusion reduction;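 note: lower means fewer inclusions and 0 means no inclusions at all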
# [15] = hESC survival regulators, cell-based (AID 493140; call rule not given here;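 note: cells exposed to compounds for four days before counting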); settings: human embryonic stem cell survival screen; stronger effect = higher value
# [16] = circadian clock period modulators, cell-based, LOPAC library, luminescence reporter (AID 2774; call rule not given here;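 note: values are relative to mean of DMSO wells on each plate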); settings: circadian reporter cells, at 7 µM, actives lie on both sides
# [17] = phospholipid biosynthesis inhibitors in animal cells, primary screen, cell-based, LOPAC library, screen 4 (AID 1347384; call rule not given here); settings: phospholipid biosynthesis inhibition screen, at 10 µM
# [18] = survival rescue of mitochondrial mutant cells in low glucose, primary screen, MELAS cybrids, Rieske KO mouse fibroblasts, CellTiter-Glo (AID 1508586;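 active = mean z-score across replicates of 1.96 or higher in either the MELAS or the Rieske mutant cell line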;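 note: z relative to plate mean and SD of compound and empty wells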)
# [19] = viability rescue of complex I mutant cybrids, primary screen, cell-based, galactose medium, ATP luminescence (AID 1645843;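 active = z-score of at least 1.8 in each of two replicates, scored against plate mean and spread of sample wells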;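 note: positive z means more ATP and so rescue of galactose-driven cybrid death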); settings: complex I mutant cybrid cells, 72 h, stronger effect = higher value
# [20] = measured here: epithelial PC-3E GFP cell survival
# [21] = measured here: mesenchymal TEM4-18 mCherry cell survival
# [22] = stronger effect = lower value, cell number ratio, induced over uninduced
# [23] = measured here: relative caspase fold change +Dox/-Dox
# [24] = measured here: total cells with miR-34 induction, stronger effect = lower value
# [25] = measured here: total cells without miR-34 induction
# Sequence of Mitogen-activated protein kinase 7 (Homo sapiens) (Q13164 whole entry, looked up, the tested form may be a part): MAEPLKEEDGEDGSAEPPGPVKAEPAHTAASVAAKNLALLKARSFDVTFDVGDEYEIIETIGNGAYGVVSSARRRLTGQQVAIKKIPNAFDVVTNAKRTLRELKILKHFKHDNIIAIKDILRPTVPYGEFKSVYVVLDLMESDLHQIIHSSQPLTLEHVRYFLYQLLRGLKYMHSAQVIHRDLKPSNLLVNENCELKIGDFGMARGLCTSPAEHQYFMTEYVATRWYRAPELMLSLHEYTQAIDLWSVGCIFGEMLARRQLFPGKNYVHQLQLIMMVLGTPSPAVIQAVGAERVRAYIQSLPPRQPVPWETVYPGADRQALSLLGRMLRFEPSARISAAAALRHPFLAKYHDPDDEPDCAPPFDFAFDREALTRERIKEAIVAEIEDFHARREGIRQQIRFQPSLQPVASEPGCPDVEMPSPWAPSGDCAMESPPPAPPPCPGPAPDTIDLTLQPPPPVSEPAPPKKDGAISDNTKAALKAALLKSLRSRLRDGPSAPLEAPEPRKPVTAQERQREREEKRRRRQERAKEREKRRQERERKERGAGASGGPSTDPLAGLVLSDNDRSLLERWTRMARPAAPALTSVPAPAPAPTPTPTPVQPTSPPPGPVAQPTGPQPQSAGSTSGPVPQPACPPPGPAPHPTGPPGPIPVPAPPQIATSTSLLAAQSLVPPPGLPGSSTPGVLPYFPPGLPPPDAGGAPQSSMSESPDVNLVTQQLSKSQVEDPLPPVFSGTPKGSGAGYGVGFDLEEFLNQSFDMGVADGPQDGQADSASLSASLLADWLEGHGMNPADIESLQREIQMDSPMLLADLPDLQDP
# Sequence of NAD(+) hydrolase SARM1 (Homo sapiens) (Q6SZW1 whole entry, looked up, the tested form may be a part): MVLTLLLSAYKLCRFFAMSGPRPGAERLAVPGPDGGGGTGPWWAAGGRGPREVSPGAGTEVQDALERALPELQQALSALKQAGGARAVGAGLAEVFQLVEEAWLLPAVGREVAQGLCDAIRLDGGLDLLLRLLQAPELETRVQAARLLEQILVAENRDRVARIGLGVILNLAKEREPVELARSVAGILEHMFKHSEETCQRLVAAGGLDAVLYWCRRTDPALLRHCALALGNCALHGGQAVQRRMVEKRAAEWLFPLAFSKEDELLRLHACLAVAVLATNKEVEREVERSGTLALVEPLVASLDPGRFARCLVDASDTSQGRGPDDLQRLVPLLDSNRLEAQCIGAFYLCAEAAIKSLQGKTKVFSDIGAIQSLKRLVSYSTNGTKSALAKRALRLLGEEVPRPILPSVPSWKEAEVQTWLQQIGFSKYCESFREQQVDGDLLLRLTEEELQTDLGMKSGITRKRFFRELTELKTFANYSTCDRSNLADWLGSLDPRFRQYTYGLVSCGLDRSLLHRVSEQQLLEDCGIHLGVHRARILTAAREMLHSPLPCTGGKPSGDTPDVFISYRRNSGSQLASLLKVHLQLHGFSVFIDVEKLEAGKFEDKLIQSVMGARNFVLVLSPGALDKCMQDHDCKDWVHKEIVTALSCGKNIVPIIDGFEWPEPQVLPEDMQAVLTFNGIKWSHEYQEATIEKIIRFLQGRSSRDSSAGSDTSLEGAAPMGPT
# Sequence of 6-phosphogluconate dehydrogenase, decarboxylating (Homo sapiens) (P52209 whole entry, looked up): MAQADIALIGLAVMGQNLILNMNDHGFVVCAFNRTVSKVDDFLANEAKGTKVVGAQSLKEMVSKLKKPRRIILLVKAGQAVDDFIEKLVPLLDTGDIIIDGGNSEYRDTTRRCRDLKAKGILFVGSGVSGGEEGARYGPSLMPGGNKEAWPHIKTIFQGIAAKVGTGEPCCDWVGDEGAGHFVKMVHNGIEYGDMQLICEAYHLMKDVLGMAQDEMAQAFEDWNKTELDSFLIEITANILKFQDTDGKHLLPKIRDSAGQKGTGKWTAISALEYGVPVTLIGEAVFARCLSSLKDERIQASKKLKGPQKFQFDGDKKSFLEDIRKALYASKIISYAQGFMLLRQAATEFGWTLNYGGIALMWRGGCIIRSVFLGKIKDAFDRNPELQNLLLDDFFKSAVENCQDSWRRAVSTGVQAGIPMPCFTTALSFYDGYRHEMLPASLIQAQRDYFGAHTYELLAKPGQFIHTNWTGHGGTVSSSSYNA
compound,measurement,setting,value
C[n+]1c2cc(N)ccc2cc2ccc(N)cc21,score,[1],0.44
same,rescue above control,[2],0
same,cytochrome c release ratio,[3],0.97
same,inhibition of aggregation,[4],91.3%
same,glutamate uptake change,[5],14.1%
same,aggregation suppression score,[6],0.101
same,parasite load remaining,[7],25.5% (inactive) and -0.145% (inactive)
same,viability,[7],41.9% and 34.3%
same,inhibition,[8],-0.987% (inactive)
same,red/green cell ratio (normalised),[9],0.5 (active)
same,normalised cell number,[9]; [20],0.8
same,normalised cell number,[9]; [21],0.4
same,fold change,[10]; [22],1.05 (inactive)
same,fold change,[10]; [23],0.642
same,cell count,[10]; [24],1590
same,cell count,[10]; [25],1510
same,remaining NAD,[11],10 nM (inactive)
same,luciferase signal,[12],24 AU (inactive)
CCN(CC)Cc1ccc(Nc2ccnc3cc(Cl)ccc23)cc1O,inhibition,[13],-50.2%
same,score,[1],1.49
same,rescue above control,[2],8.25
same,cytochrome c release ratio,[3],0.74
same,inhibition of aggregation,[4],65.5%
same,glutamate uptake change,[5],1.51%
same,aggregation suppression score,[6],1.68
same,parasite load remaining,[7],-0.345% (active) and 0.905% (inactive)
same,viability,[7],63% and 59.3%
same,inhibition,[8],4.92% (inactive)
same,red/green cell ratio (normalised),[9],0.8 (inactive)
same,normalised cell number,[9]; [20],1.14
same,normalised cell number,[9]; [21],0.91
same,fold change,[10]; [22],0.936 (inactive)
same,fold change,[10]; [23],0.896
same,cell count,[10]; [24],8520
same,cell count,[10]; [25],9100
COc1cc2ccc(=O)oc2cc1O,inhibition,[13],-26.2%
same,score,[1],1.15
same,rescue above control,[2],11.4
same,cytochrome c release ratio,[3],0.77
same,inhibition of aggregation,[4],0%
same,glutamate uptake change,[5],13.8%
same,inclusion score,[14],2
same,aggregation suppression score,[6],1.62
same,survival,[15],12.4 (inactive)
same,parasite load remaining,[7],104% (inactive) and 103% (inactive)
same,viability,[7],106% and 66.2%
same,inhibition,[8],-1.14% (inactive)
same,red/green cell ratio (normalised),[9],1.11 (inactive)
same,normalised cell number,[9]; [20],0.86
same,normalised cell number,[9]; [21],0.96
same,fold change,[10]; [22],0.946 (inactive)
same,fold change,[10]; [23],1.18
same,cell count,[10]; [24],8620
same,cell count,[10]; [25],9110
same,luciferase signal,[12],40 AU (inactive)
C1CNCCN1,inhibition,[13],15.3%
same,score,[1],1.95
same,rescue above control,[2],-1.97
same,cytochrome c release ratio,[3],1.16
same,inhibition of aggregation,[4],15.4%
same,glutamate uptake change,[5],-12.2%
same,inclusion score,[14],2
same,aggregation suppression score,[6],1.67
same,parasite load remaining,[7],96.9% (inactive) and 59.4% (inactive)
same,viability,[7],74.5% and 108%
same,inhibition,[8],7.35% (inactive)
same,red/green cell ratio (normalised),[9],1.22 (inactive)
same,normalised cell number,[9]; [20],0.8
same,normalised cell number,[9]; [21],0.98
same,fold change,[10]; [22],0.887 (inactive)
same,fold change,[10]; [23],2.06
same,cell count,[10]; [24],11000
same,cell count,[10]; [25],12400
same,remaining NAD,[11],10 nM (inactive)
same,luciferase signal,[12],560 AU (inactive)
CN(C)CCC(c1ccc(Br)cc1)c1ccccn1 (stereo not given),period change,[16],0.005 h (inactive)
same,survival,[15],1.08 (inactive)
same,inhibition,[8],5% (inactive)
same,red/green cell ratio (normalised),[9],1.05 (inactive)
same,normalised cell number,[9]; [20],1.13
same,normalised cell number,[9]; [21],1.19
same,outcome,[17],inactive
same,z-score,"[18]; MELAS cybrid survival, CellTiter-Glo 48 h, stronger effect = higher value",-0.114 (inactive) and -0.273 (inactive) and -0.659 (inactive)
same,z-score,"[18]; Rieske KO mouse fibroblast survival, CellTiter-Glo 72 h",-0.476 and -0.248 and 0.132
same,remaining NAD,[11],10 nM (inactive)
same,luciferase signal,[12],48 AU (inactive)
same,z-score,[19],-0.18 (inactive) and -0.16 (inactive) and 0.035 (inactive)
NC(N)=O,inhibition,[13],5.74%
same,score,[1],1.17
same,rescue above control,[2],4.79
same,cytochrome c release ratio,[3],1.04
same,inhibition of aggregation,[4],43.7%
same,glutamate uptake change,[5],-1.11%
same,inclusion score,[14],2
same,aggregation suppression score,[6],1.21
same,parasite load remaining,[7],107% (inactive) and 54.8% (inactive)
same,viability,[7],72.7% and 99.5%
same,inhibition,[8],-2.6% (inactive)
same,red/green cell ratio (normalised),[9],0.95 (inactive)
same,normalised cell number,[9]; [20],1.22
same,normalised cell number,[9]; [21],1.16
same,fold change,[10]; [22],0.93 (inactive)
same,fold change,[10]; [23],2.44
same,cell count,[10]; [24],12300
same,cell count,[10]; [25],13300
same,remaining NAD,[11],10 nM (inactive)
same,luciferase signal,[12],52 AU (inactive)
CC1(C)S[C@@H]2C(N3C(=O)[C@@H](c4ccccc4)NC3(C)C)C(=O)N2[C@H]1C(=O)O (stereo not given in full),inhibition,[13],4.02%
same,score,[1],1.26
same,rescue above control,[2],-1.6
same,cytochrome c release ratio,[3],0.9
same,inhibition of aggregation,[4],49.2%
same,glutamate uptake change,[5],4.63%
same,inclusion score,[14],2
same,aggregation suppression score,[6],1.31
same,parasite load remaining,[7],110% (inactive) and 71.1% (inactive)
same,viability,[7],76.4% and 94.5%
same,inhibition,[8],-0.481% (inactive)
same,red/green cell ratio (normalised),[9],1.14 (inactive)
same,normalised cell number,[9]; [20],0.94
same,normalised cell number,[9]; [21],1.08
same,fold change,[10]; [22],0.886 (inactive)
same,fold change,[10]; [23],0.799
same,cell count,[10]; [24],11200
same,cell count,[10]; [25],12600
CC(=O)Oc1cccc(C(=O)O)c1OC(C)=O,inhibition,[8],0.748% (inactive)
same,red/green cell ratio (normalised),[9],0.81 (inactive)
same,normalised cell number,[9]; [20],1.05
same,normalised cell number,[9]; [21],0.86
same,remaining NAD,[11],10 nM (inactive)
